Screening data: PubChem BioAssay, National Center for Advancing Translational Sciences (NCATS)
ERK EGF block – blocks ERK signaling stimulated by EGF. Potency, µM (highest dose often 11.5 µM), hits mostly inhibitors. 0.41% of 130,000 active. HEK293-V1b, EGF-stimulated phospho-ERK AlphaScreen; note: nearly all actives have a fitted effect of over 55% in size
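Phospho-ERK1/2 measured by AlphaScreen (SureFire) after 5 min 25 nM EGF stimulation of V1b-expressing HEK293 cells preincubated 30 min at 37C with titrated compounds; data scaled to DMSO and EGF controls, Hill-fitted AC50.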
NPSR antagonist – blocks cAMP signaling of the human neuropeptide S receptor. CHO-NPSR cells, cAMP TR-FRET, antagonist mode. Q6W5P4. Potency, µM (highest dose often 38.3 µM), hits mostly inhibitors. 1% of 220,000 active. AID 1461; note: nearly all actives have a fitted effect of over 50% in size
Target sequence (Q6W5P4 whole entry, looked up): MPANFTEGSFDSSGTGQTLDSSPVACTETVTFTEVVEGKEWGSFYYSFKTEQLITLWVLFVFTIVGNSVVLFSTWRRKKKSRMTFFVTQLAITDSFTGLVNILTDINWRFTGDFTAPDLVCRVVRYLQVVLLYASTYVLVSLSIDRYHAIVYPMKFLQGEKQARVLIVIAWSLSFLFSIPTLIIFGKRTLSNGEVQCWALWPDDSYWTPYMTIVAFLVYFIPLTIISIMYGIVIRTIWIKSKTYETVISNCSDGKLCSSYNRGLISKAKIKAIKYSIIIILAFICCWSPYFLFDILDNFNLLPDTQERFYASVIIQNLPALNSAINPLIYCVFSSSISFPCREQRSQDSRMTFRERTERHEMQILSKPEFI
IMPase Li inh – membrane-permeable IMPase blocker, potentiated with lithium; CHO-M1 cells, IP1 TR-FRET (IP-One), carbachol + lithium; Potency, µM (titrated, usually from 59.4 µM), hits mostly inhibitors; 0.35% of 210,000 active; AID 1457;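 note: IP1 builds up when IMPase is blocked and the TR-FRET signal falls; nearly all actives have a fitted effect of over 50% in size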
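CHO cells stably expressing M1 receptor (2000/well) were cultured 16–30 h, then exposed to compounds with a small lithium addition for 30 min at 37C. IP1 was measured by TR-FRET competition; AC50 from Hill fits.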
Each line names hits and unclear results; the compound was inactive in the other large screens; ! = not confirmed by another sample. The sample as a whole holds a higher share of hits than the screen did. Calls come from the whole dose curve; as a rule, active = well fitted curve in the direction sought with a large enough effect; inconclusive = small, poorly fitted or top-dose-only effect, or another doubt; inactive = no such curve, though single readings can be large; an effect the other way counts as inactive or inconclusive.

Cc1ccc(-n2ncc(Br)c(Br)c2=O)cc1	NPSR antagonist inconclusive, IMPase Li inh inconclusive
CCC(N)(C(=O)O)c1ccc(C(=O)O)cc1 (stereo not drawn)	none (no result: ERK EGF block, NPSR antagonist)
c1ccc(C2=NN[C@@H]3c4ccccc4-c4ccccc4N3C2)cc1	none (no result: ERK EGF block, NPSR antagonist)
NCCSC[C@H](N)C(=O)O	none (no result: ERK EGF block, NPSR antagonist)
CC(=O)Nc1nc(-c2ccc([N+](=O)[O-])cc2)cs1	none
COc1ccc(Oc2nccc(-c3ccccc3)c2C#N)cc1	none (no result: ERK EGF block)
CC1(C)Cc2c(C#N)c(N3CCN(C(=O)c4ccco4)CC3)nc(-c3ccco3)c2CS1	NPSR antagonist 10µM
O=c1c(-c2cc(F)cc(F)c2)nc2cnc(N3CCNCC3)nc2n1Cc1cccs1	none (no result: NPSR antagonist)
CC(C)N1C(=O)/C(=C\c2nc3ccccc3c(=O)n2-c2ccccc2)c2ccccc21	ERK EGF block inconclusive
O=C(Nc1ccccc1N1CCCC1)c1cc2ccccc2o1	NPSR antagonist inconclusive (no result: ERK EGF block)
COc1ccc(-c2nc3c(c4c2C[C@H](c2ccccc2)OC4)CN(S(=O)(=O)c2ccc(NC(C)=O)cc2)CC3)c(C)c1	none (no result: ERK EGF block, NPSR antagonist)
CN(C)CCNc1oc(/C=C/c2ccccc2)nc1C#N	NPSR antagonist 10µM
CCOc1cc(/C=N/Nc2nc(N3CCCC3)nc(N3CCCC3)n2)ccc1O	NPSR antagonist 13µM
COc1ccc(CCNc2ncnc3cc(OC)c(OC)cc23)cc1OC	ERK EGF block 28µM
CN1CC=C2C(C#N)=C(N)C(C#N)(C#N)[C@H](c3cccc(Cl)c3)C2C1 (stereo partly drawn)	none (no result: ERK EGF block)
O=C(Nc1ccc(Cl)c(Cl)c1)c1ccc(Cl)c(Cl)c1	none (no result: IMPase Li inh)
COc1ccc(-c2csc(NC(=O)c3ccccc3C(=O)O)n2)cc1	none
CCN(CC)S(=O)(=O)c1cc(NC(=O)Cn2ncc(Cl)c(Cl)c2=O)ccc1C	ERK EGF block 20µM, NPSR antagonist inconclusive (no result: IMPase Li inh)
COc1ccc(OC)c2c1C(=O)C(Cl)=C(Cl)C2=O	ERK EGF block 28µM, NPSR antagonist 6.3µM (no result: IMPase Li inh)
CCCCNC(=O)O/N=C(\N)CS(=O)(=O)C(C)(C)C	none (no result: IMPase Li inh)
O=c1c(-c2cc(F)cc(F)c2)nc2cnc(N3CCOCC3)nc2n1C1CC1	IMPase Li inh 8.9µM (no result: NPSR antagonist)
NCC1OC(OC2C(N)CC(N)[C@@H](O)[C@@H]2OC2O[C@H](CO)[C@@H](O[C@@H]3OC(CN)C(O)C(O)C3N)C2O)C(N)C(O)C1O (stereo partly drawn)	none (no result: NPSR antagonist)
Nc1[nH]c(=S)[nH]c(=O)c1N=Nc1c(Br)cc(S(N)(=O)=O)cc1Br	none (no result: ERK EGF block, NPSR antagonist)
Cc1nc2cnc(N3CCOCC3)nc2n(C[C@H]2CCCO2)c1=O	none (no result: ERK EGF block, NPSR antagonist)
COCC(C)NC(=O)CSc1nnc(-c2cccc(S(=O)(=O)N3CCCCC3)c2)o1 (stereo not drawn)	none
COCCCN1C(=O)C(=O)/C(=C(/O)c2ccc(OCC(C)C)cc2C)C1c1cccnc1 (stereo not drawn)	IMPase Li inh inconclusive (no result: ERK EGF block)
COc1ccc(N)c2c1C(=O)c1ccccc1C2=O	ERK EGF block 20µM, NPSR antagonist 13µM
COc1ccc(OC)c2c1C(=O)c1ccccc1C2=O	none (no result: ERK EGF block)
COc1c(Cl)cccc1-c1cn2ccc(C)cc2n1	none (no result: IMPase Li inh)
COc1ccccc1-c1nn2c(-c3ccc(C(C)(C)C)cc3)nnc2s1	none (no result: ERK EGF block)
C=C1C(=O)[C@]23[C@H](O)[C@H]1CC[C@H]2[C@@]12COC3(O)[C@H](O)[C@@H]1C(C)(C)CC[C@@H]2O	none (no result: ERK EGF block, NPSR antagonist)
CCC(=O)NC(=S)Nc1ccc(-c2nc3ccc(C)cc3s2)cc1	none (no result: ERK EGF block, IMPase Li inh)
O=C1c2c(O)ccc(O)c2C(=O)c2c(NCCNCCO)ccc(NCCNCCO)c21	ERK EGF block 20µM!, NPSR antagonist 10µM
O=C(Nc1ccccc1N1CCN(C(=O)c2ccccc2)CC1)c1cc2ccccc2o1	NPSR antagonist 4µM (no result: ERK EGF block)
Cc1noc(C)c1-c1cncnc1NCc1ccccc1	none (no result: ERK EGF block, NPSR antagonist)
O=C1CCCc2nc(N3CCN(c4ccccc4)CC3)ncc21	IMPase Li inh 11µM (no result: ERK EGF block)
COc1ccc(CCNC(=O)CSc2nc(N)c(C#N)c(-c3cccs3)c2C#N)cc1OC	IMPase Li inh 28µM (no result: ERK EGF block)
CCSc1nnc(NC(=O)c2cc3c(s2)CCCC3)s1	IMPase Li inh 5.6µM (no result: ERK EGF block)
CCCCCCCCCCCCCCCCCCOC[C@H](COP(=O)([O-])OCC[N+](C)(C)C)OC(C)=O	none (no result: NPSR antagonist)
O=P(c1ccccc1)(c1ccccc1)c1nc(-c2ccccc2)oc1N1CCOCC1	none (no result: IMPase Li inh)
COc1ccc2c3c([nH]c2c1)[C@H]1C[C@@H]2[C@@H](C[C@@H](O)[C@H](OC)[C@H]2C(=O)O)CN1CC3	none (no result: ERK EGF block, NPSR antagonist)
COc1ccccc1-c1nn2c(C(F)(F)F)nnc2s1	NPSR antagonist inconclusive, IMPase Li inh 7.9µM (no result: ERK EGF block)
Cc1oc(-c2cccc3ccccc23)nc1CN1CCN(c2ncnc3ccccc23)CC1	ERK EGF block 32µM
Cc1cc(O)c2c(c1O)C(=O)c1c(O)cc(C)c(O)c1C2=O	none (no result: NPSR antagonist)
COC(=O)c1ccc(NC(=S)NN2CCCCC2c2cccnc2)cc1 (stereo not drawn)	none (no result: IMPase Li inh)
COc1cccc(Cn2c(=O)c(-c3cccs3)nc3cnc(N4CCN(C)CC4)nc32)c1	ERK EGF block inconclusive (no result: NPSR antagonist)
COCCn1c(=O)cnc2cnc(N3CCN(C)CC3)nc21	none (no result: ERK EGF block, NPSR antagonist)
N=C1Sc2ccccc2C2=NCCCN12	none
Cc1[nH]n(-c2ccccc2)c(=O)c1N=Nc1cccc(S(=O)(=O)N2CCOCC2)c1	none (no result: ERK EGF block, IMPase Li inh)
Nc1[nH]n(-c2ccccc2)c(=O)c1N=Nc1ccc2c(c1)OCCO2	ERK EGF block inconclusive
CN(C)c1ncc2nc(CCc3ccccc3)c(=O)n(CCc3ccccc3)c2n1	none (no result: ERK EGF block, NPSR antagonist)
COc1cc(C=O)c([N+](=O)[O-])cc1OC	none (no result: NPSR antagonist)
C#CCSc1nc(-c2cccs2)ccc1C#N	none (no result: ERK EGF block)
CC1(C)CC(=O)C2=C(C1)OC1=C(C(=O)CC(C)(C)C1)C2c1ccc(O)c([N+](=O)[O-])c1	none
COc1ccccc1-c1cc(C(F)(F)F)nc(S(C)(=O)=O)n1	NPSR antagonist 7.9µM (no result: ERK EGF block)
Cc1nc2c(c(=O)n1CCC1=CCCCC1)c1nc3ccccc3nc1n2/N=C/c1ccco1	NPSR antagonist 10µM (no result: ERK EGF block)
COc1ccc(S(=O)(=O)N2CCCC2)c(Cl)c1Cl	none
CN1CCN(c2nc(-c3ccco3)cc(C(F)(F)F)n2)CC1	none (no result: ERK EGF block)
C=CC1=C2C=C(C3CC3)N(CCCOC(C)C)C=C2C(=O)C(C)(OC(=O)c2ccco2)C1=O (stereo not drawn)	none (no result: ERK EGF block, NPSR antagonist)
COc1ccc(CCNC[C@@H](O)c2ccc(O)cc2)cc1OC	NPSR antagonist inconclusive
O=C(Nc1ccc([N+](=O)[O-])cc1)Nc1nc(-c2ccc(Cl)s2)cs1	NPSR antagonist 6.3µM
CS(=O)(=O)c1nc(-c2ccco2)cc(C(F)(F)F)n1	NPSR antagonist 10µM (no result: ERK EGF block)
CN(C)CCCNc1oc(/C=C/c2ccccc2)nc1C#N	none (no result: IMPase Li inh)
COc1cc2c(cc1OC)C1N(CC2)C(=O)CCC12C(=O)CCCC2=O (stereo not drawn)	none (no result: NPSR antagonist)
CN(C)Cc1nc(-c2cn(C)c3ccccc23)no1	none (no result: ERK EGF block, NPSR antagonist)
O=[N+]([O-])c1ccc2c(c1)ncn2-c1ccccc1	none
CC(NC(=O)CSc1nnc(-c2cccc(S(=O)(=O)N3CCCCC3)c2)o1)C12CC3CC(CC(C3)C1)C2 (stereo not drawn)	NPSR antagonist 10µM (no result: ERK EGF block)
O=c1c(-c2cccc(F)c2)nc2cncnc2n1-c1ccccc1	none (no result: NPSR antagonist)
CC(C)N1C(=O)/C(=C/c2nc3ccccc3c(=O)n2-c2ccccc2)c2ccccc21	NPSR antagonist 10µM (no result: ERK EGF block)
COC(=O)CSc1nc(-c2cccs2)ccc1C#N	IMPase Li inh 25µM (no result: ERK EGF block)
Cn1c(-[n+]2c(-c3ccccc3)cc(-c3ccccc3)cc2-c2ccccc2)nc2cc([N+](=O)[O-])ccc21	NPSR antagonist 10µM (no result: ERK EGF block, IMPase Li inh)
